# Screening results: PubChem BioAssay, National Center for Advancing Translational Sciences (NCATS)
# TDP1 cell CPT: DT40-hTDP1 cell growth loss with CPT; chicken DT40 Tdp1-/-;hTDP1 cells + 20 nM CPT, ATP luminescence, 48 h; Potency, µM (top dose mostly 46.2 µM), without a hit: at the top dose activity change, negative = growth inhibition, most hits filed as inhibitors; actives 12% (n = 420,000); AID 686979; note: nearly all actives have a fitted effect of over 55% in size
#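 Cell growth measured by CellTiter-Glo luminescence after a minimum 48 h, 37 C compound exposure with 20 nM CPT in Tdp1-knockout DT40 cells stably expressing hTDP1, seeded 400/well; qHTS titration format.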
# DT40 TDP1 no CPT: qHTS for Inhibitors of human tyrosyl-DNA phosphodiesterase 1 (TDP1): qHTS in cells in absence of CPT. DT40 Tdp1-/- hTDP1 cells, no CPT, ATP luminescence, 48 h. Potency, µM (top dose mostly 46.2 µM), without a hit: top-dose activity change, negative = growth inhibition, usual class: inhibitors. actives 15% (n = 420,000); note: nearly all actives have a fitted effect of over 55% in size
#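 No-CPT arm: Tdp1-/-;hTDP1 DT40 cells (400/well) plus compounds, incubated ≥48 hr at 37 °C. Readout CellTiter-Glo luminescence.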
# VDR inh: inhibitors of human vitamin D receptor; P11473; Potency, µM, for inactives: max response, negative = inhibition, usual class: inhibitors; actives 0.93% (n = 400,000); VDR-SRC2-3 peptide fluorescence polarization, 2 h
#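 Fluorescence polarization assay of small-molecule disruption of VDR binding to coregulator peptide SRC2-3. Compounds and controls pin-transferred, then read after 2 h incubation at ambient room temperature.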
# PLK1 PBD block: blocks phosphopeptide binding to human PLK1 polo-box domain. Plk1 PBD binding of FITC phosphopeptide, fluorescence polarization. actives 2.8% (n = 360,000). Potency, µM, inactives show max response, negative = inhibition, most hits filed as inhibitors; note: series mostly up to about 57 µM; nearly all actives have a fitted effect of over 65% in size
# TDP1 block: inhibitors of human tyrosyl-DNA phosphodiesterase TDP1; recombinant TDP1, AlphaScreen DNA substrate cleavage; actives 0.28% (n = 350,000); Potency, µM (doses to about 130 µM), for the others: at the highest dose activity change, negative = inhibition, most hits filed as inhibitors; note: nearly all actives have a fitted effect of over 40% in size
#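 Compounds were preincubated with Tdp1 (1 nM final) for 15 min at room temperature before substrate (15 nM final) started a 5 min reaction; beads (10 ug/ml final) were then added for 10 min before AlphaScreen detection.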
# KAT2A inh: blocks human GCN5L2 histone acetyltransferase; actives 0.21% (n = 390,000); Q92830; AID 504327; Potency, µM (doses to about 58.9 µM), inactives show top-dose activity change, negative = inhibition, actives largely listed as inhibitors; GCN5L2 HAT assay, ThioGlo1 CoA-SH fluorescence
# Target sequence (Q92830 whole entry, looked up): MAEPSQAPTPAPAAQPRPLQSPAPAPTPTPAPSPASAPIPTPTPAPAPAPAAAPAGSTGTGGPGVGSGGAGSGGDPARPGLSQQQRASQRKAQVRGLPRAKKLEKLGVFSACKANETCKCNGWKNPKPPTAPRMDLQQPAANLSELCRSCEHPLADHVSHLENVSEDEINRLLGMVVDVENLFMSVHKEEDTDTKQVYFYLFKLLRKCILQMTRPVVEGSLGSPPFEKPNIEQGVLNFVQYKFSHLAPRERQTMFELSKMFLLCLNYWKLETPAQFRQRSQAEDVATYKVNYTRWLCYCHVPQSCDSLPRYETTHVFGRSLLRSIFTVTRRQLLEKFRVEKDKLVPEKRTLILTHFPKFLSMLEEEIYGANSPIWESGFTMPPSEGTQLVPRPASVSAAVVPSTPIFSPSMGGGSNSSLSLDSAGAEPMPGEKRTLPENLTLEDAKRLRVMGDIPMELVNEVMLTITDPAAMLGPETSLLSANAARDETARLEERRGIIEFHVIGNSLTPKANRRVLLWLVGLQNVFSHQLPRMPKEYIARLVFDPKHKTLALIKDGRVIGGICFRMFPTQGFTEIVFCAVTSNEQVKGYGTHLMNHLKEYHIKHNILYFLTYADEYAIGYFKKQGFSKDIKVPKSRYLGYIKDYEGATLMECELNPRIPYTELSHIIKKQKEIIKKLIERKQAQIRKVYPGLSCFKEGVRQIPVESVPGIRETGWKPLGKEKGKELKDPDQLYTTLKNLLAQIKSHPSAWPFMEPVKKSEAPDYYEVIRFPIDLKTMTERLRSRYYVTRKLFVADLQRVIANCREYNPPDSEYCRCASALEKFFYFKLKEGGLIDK
#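 Free CoA generated was detected with ThioGlo1 (50uM) fluorescence at Ex340nm/Em540nm, read immediately and after 20 min at room temperature. Enzyme, 20 nM in HEPES pH 7.5 buffer, saw compounds 15 min before adding 75uM H3(1-25) peptide and 70uM acetyl-CoA.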
# * = called active by the depositor; ? = inconclusive; · = no result shown; [ ] = another dose, or the depositor's remark. Compounds with a hit are over-represented: about 18% of the library has one in this group of screens. Calls come from the whole dose curve; as a rule, active = well fitted curve in the direction sought with a large enough effect; inconclusive = small, poorly fitted or top-dose-only effect, or another doubt; inactive = no such curve, though single readings can be large; an effect the other way counts as inactive or inconclusive. % is set by controls: 0 for no effect and ±100 for the full control effect; potency is the fitted concentration of half-maximal effect.
SMILES,TDP1 cell CPT,DT40 TDP1 no CPT,VDR inh,PLK1 PBD block,TDP1 block,KAT2A inh
CCOc1ccc(CCNC(=O)c2ccc(-c3nc(CSc4ccc(C)cc4)c(C)o3)cc2)cc1,-2%,-5%,5%,·,0%,3%
CCCCSCCCNC(=O)CCCN1C(=O)c2ccccc2Sc2ncccc21,?,16µM*,-22%,4%,·,-1%
Cc1ccc(-n2nnnc2SCC(=O)c2cc(C)n(-c3cc(C)on3)c2C)c(C)c1,23µM*,23µM*,17%,3%,-4%,-11%
Clc1nc(NCc2ccco2)c2ccccc2n1,?,7.1µM*,·,·,·,·
Cc1ccccc1CSc1nnc2ccc(-c3ccncc3)nn12,-17%,-1%,-8%,-15%,3%,1%
Cc1cccc(OCc2nc(-c3ccccn3)n[nH]2)c1,21µM*,15µM*,3%,-3%,5%,·
CSc1ccc(/C=N/NC(=O)c2ccc(C)c(C)c2)cc1,?,23µM*,-10%,3%,-5%,?
O=C(O)c1ccc(COc2ccc3ccccc3c2/C=C2/NC(=O)N(c3ccccc3)C2=O)cc1,-20%,?,6%,-18%,-2%,-13%
CCOC(=O)c1ccccc1NC(=O)c1cn(CC)c2nc(C)ccc2c1=O,?,0%,?,27µM*,-2%,3%
COc1ccccc1-c1cc(-c2ccccc2)nc(SCC(=O)O)c1C#N,?,1%,-14%,-14%,6%,-21%
O=C1CC(N2CCOCC2)C(=O)N1Cc1ccc(N2CCCC2=O)cc1 (stereo unspecified),6%,13%,0%,0%,-4%,1%
Cc1ccc(S(=O)(=O)CC(=O)Nc2ccc(S(=O)(=O)Nc3onc(C)c3C)cc2)cc1,5%,-1%,0%,1%,0%,-1%
N#CC1=C(N)Oc2cc(N)ccc2C1c1cccnc1 (stereo unspecified),?,16µM*,5%,-4%,0%,1%
Cc1cc(-n2c(C)cc(C(=O)CN3C(=O)C(=O)N(C)C3=O)c2C)no1,8%,-24%,2%,-11%,2%,-1%
Nc1c(C(=O)Nc2nc3ccccc3s2)sc2nc(-c3cccs3)ccc12,12µM*,21µM*,32%,-23%,·,-24%
Cc1cccc(Cn2nnc3c(=O)[nH]c(C4CCCN(C(=O)c5ccc(C(C)(C)C)cc5)C4)nc32)c1 (stereo unspecified),?,21µM*,15%,·,7%,-14%
CCOC(=O)C(NC(=O)c1ccccc1)(OCc1ccc(F)cc1)C(F)(F)F (stereo unspecified),-27%,18µM*,5%,-2%,3%,-2%
O=C(NCC(c1cccnc1)N1CCc2ccccc2C1)C(=O)Nc1ccc(F)cc1F (stereo unspecified),15µM*,18µM*,6%,·,0%,0%
O=C(CCCN1C(=O)S/C(=C/C=C/c2ccccc2)C1=O)Nc1ccc(C(=O)O)cc1,-14%,20%,32µM*,30µM*,4%,-16%
CCn1cc(CNC(=O)c2ccc(OC3CCN(Cc4ccccn4)CC3)cc2)cn1,?,?,31%,?,3%[56.1 µM],?
O=C(Nc1cc(C(=O)NC2CCOCC2)c2c(c1)ncn2C1CCCC1)c1ccccc1,2%,-14%,·,·,·,·
CN(C)S(=O)(=O)N1CCN(c2ccc([N+](=O)[O-])c(N3CCCCC3)c2)CC1,-26%,10µM*,16%,-3%,4%,-8%
O=[N+]([O-])c1ccccc1/C=N/Nc1nc(N2CCCC2)nc(N2CCCC2)n1,?,?,-13%,-4%,9%,-18%
CCCOC(=O)c1ccc(NC(=O)c2ccccc2OC)cc1,?,?,-9%,-8%,5%,-8%
COc1ccc(-c2nc3sc(CCNC(=O)c4ccc(C(C)(C)C)cc4)c(C)n3n2)cc1,?,8.2µM*,1%,·,3%,-9%
SMILES,TDP1 cell CPT,DT40 TDP1 no CPT,VDR inh,PLK1 PBD block,TDP1 block,KAT2A inh
COc1ccc(-n2c(SCc3ccccc3)nc3c([nH]c4ccccc43)c2=O)cc1,?,23µM*,2%,·,7%,3%
CC(C)c1ccc(NC(=O)Cc2cn(C)c3ccccc23)cc1,-29%,16µM*,-17%,-7%,3%,-15%
Cc1ccc2c(c1)CCCN2S(=O)(=O)c1cccc(C(=O)Nc2ccccc2C(=O)O)c1,·,·,·,19µM*,·,·
COCCn1c(SCC(=O)Nc2ccc(F)cc2F)nc2c([nH]c3ccccc32)c1=O,3%,-6%,7%,-6%,0%,?
O=S1(=O)N=C(Oc2ccccc2Br)c2ccccc21,·,·,·,·,3%,·
CN(Cc1nccn1C)C(=O)c1cc(COc2ccc3ncccc3c2)on1,-42%,18µM*,-6%,-6%,3%,-5%
Nc1ccn([C@@H]2O[C@H](CO)[C@@H](O)C2(F)F)c(=O)n1,0.0094µM*,0.0094µM*,·,·,·,·
Cc1ccc(-n2c(N)c(C(=O)Nc3ccccc3F)sc2=S)cc1C,?,-14%,-6%,?,7%,-15%
O=C1c2[nH]nc(-c3ccccc3O)c2C(c2cccc(OCc3ccccc3)c2)N1CCCO (stereo unspecified),?,?,19%,·,5%,2%
N#Cc1nc(/C=C/c2ccc(F)cc2)oc1N1CCCCCC1,?,?,7%,·,7%,0%
O=C(Cc1ccc(Br)cc1)Nc1nc2ccccc2[nH]1,6.5µM*,2.3µM*,3%,5%,3%,-19%
COCCCNC(=S)N1CCN(c2nc(-c3ccc(Cl)cc3)cs2)CC1,?,18µM*,·,-15%,·,·
CCCCC/C=C\C/C=C\CCCCCCCC(=O)O,-12%[4.12 µM],-12%[4.12 µM],-14%,·,4%,?
